The source of these data is PubChem BioAssay.

Structures are written as SMILES. Active and inactive are the calls of the source. Unless noted, no rule for the calls is given here.

The subject of assay [1] is Wnt5a (protein binding on small-molecule microarray). Description: small molecules binding Wnt5a protein – biophysical, small-molecule microarray, 635/667 nm fluorescence, primary screen (AID 1142).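 Also: fluorescence read at 667 nm with signal to noise per printed feature.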 The conditions noted are these: 635 nm fluorescence, higher = more signal.
Assay [2] can be described thus: ATP-based viability of Huh7 replicon cells – cell-based, CellTiter-Glo luminescence, basal, 48 h, cytotoxicity control for HCV replication inhibitor project, primary screen (AID 1143).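 Also: Huh7 hepatoma cells carrying a hepatitis C replication reporter with no stimulus; test concentration not given here.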 The conditions noted are these: higher = more signal, called active from +8 up or from −8 down. (In general: Replicon systems follow genome replication, usually without infectious particles.)

Assay [3] in a line: Pseudomonas biofilm growth suppression – PAO1 strain, BacTiter-Glo luminescence, LB-PBS, primary screen (AID 1144). The note with it: P. aeruginosa PAO1 biofilm, 12 h, higher = more signal.
Assay [4] can be described thus: basal CRE-LacZ reporter activity in PC12 – cell-based, unstimulated, primary screen (AID 1145). The conditions noted are these: no forskolin, luminescence, 4.5 h, higher = more signal, called active from +8 up or from −8 down.
Assay [5] in a line: forskolin-driven CRE-LacZ activity in PC12 – cell-based, CRE-LacZ reporter, forskolin-stimulated, primary screen (AID 1146).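 Also: PC12 cells with 6xCRE LacZ reporter stimulated by forskolin 10 µM; beta-galactosidase reporter signal reflecting CREB driven transcription.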 The note with it: luminescence, 4.5 h, higher = more signal, called active from +8 up or from −8 down.
For assay [6], the target named is Streptavidin (Streptomyces avidinii) (UniProt P22629). Description: compounds binding control protein streptavidin – biophysical, small-molecule microarray, 635/667 nm fluorescence, artefact control for SMM compound annotation, primary screen (AID 1147).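 Also: signal reflects streptavidin binding to arrayed compounds as a control protein.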 The note with it: higher = more signal.
Assay [7] in a line: probe aInhba binding on compound microarray – biochemical, small-molecule microarray, 635/667 nm fluorescence, primary screen (AID 1148).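 Also: score merges 667nm spot fluorescence with signal-to-noise for antibody binding to printed compounds.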 The note with it: higher = more signal.
The target of assay [8] is Torsin-1A (Homo sapiens) (UniProt O14656). Description: TOR1A wild-type binding on microarray – cell lysate, small-molecule microarray, lysate, 635/667 nm, primary screen (AID 1149). The note with it: COS7 hTOR1A-WT lysate, 635 nm fluorescence, higher = more signal.
Assay [9] has the same target. The assay can be described thus: torsin A mutant lysate binding on microarrays – cell lysate, small-molecule microarray, COS7 lysate, 635/667 nm fluorescence, primary screen (AID 1150).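 Also: score pools 667 nm emission and signal to noise measuring lysate protein binding.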 The conditions noted are these: COS7 hTOR1A mutant lysate, 635 nm fluorescence, higher = more signal.
The subject of assay [10] is Sonic hedgehog protein (Shh). Description: Sonic hedgehog microarray binding compounds – biochemical, small-molecule microarray, 635/667 nm fluorescence, primary screen (AID 1151).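 Also: Shh protein binding to compounds spotted on small-molecule microarray slides; score combines spot fluorescence intensity with signal-to-noise across triplicate slides.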 The note with it: 635 nm fluorescence, higher = more signal.
A short description of assay [11]: optical density shifts of acrAB sulA E. coli – strain DRC41, OD650, 48 h, E. coli filamentation inducer project, primary screen (AID 1152).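 Also: E. coli MC1000 strain DRC41 lacking acrAB efflux pump and sulA.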 The conditions noted are these: higher = more signal, called active from +8 up or from −8 down.
Assay [12] is described as follows: probe aLefty1 binding on compound microarray – biochemical, small-molecule microarray, 635/667 nm fluorescence, primary screen (AID 1153).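 Also: score merges spot fluorescence with signal-to-noise ratio from the scanned slide images.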 The conditions noted are these: higher = more signal.
A short description of assay [13]: plasmodial surface anion channel blockers, osmotic lysis – cell-based, P. falciparum Indochina, OD700, 1 h, primary screen (AID 1154). The note with it: P. falciparum Indochina infected RBC osmotic lysis, higher = more signal, called active from +8 up or from −8 down.
The nature of assay [14]: plasmodial surface anion channel blockers, osmotic lysis – cell-based, P. falciparum Indochina, OD700, 2 h, primary screen (AID 1155).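 Also: lysis reports solute entry through the parasite surface anion channel PSAC.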 The conditions noted are these: P. falciparum Indochina infected erythrocytes, higher = more signal, called active from +8 up or from −8 down.
The nature of assay [15]: changes in parasitized red cell lysis, either direction – P. falciparum Indochina, OD700, 3 h, PSAC antagonist project, primary screen (AID 1156). The note with it: P. falciparum-infected erythrocytes, osmotic lysis, higher = more signal, called active from +8 up or from −8 down.
The nature of assay [16]: plasmodial surface anion channel blockers, osmotic lysis – cell-based, P. falciparum Indochina, OD700, 18 h, primary screen (AID 1157). The note with it: P. falciparum Indochina infected erythrocytes, osmotic lysis OD700, 18 h; higher = more signal, called active from +8 up or from −8 down.
Assay [17] can be described thus: S6 kinase pathway phospho-S6 level changes – cell-based, A549, cytoblot, luminescence, serum-stimulated, primary screen (AID 1158).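 Also: serum-stimulated A549 lung adenocarcinoma cells; signal is phosphorylated S6 detected by cytoblot immunostaining with HRP secondary.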 The conditions noted are these: 5 h, higher = more signal.
Assay [18] deals with NADPH oxidase 2 (Homo sapiens) (UniProt P04839). Description: compounds shifting NOX2 Amplex Red fluorescence – cell-based, HEK293-NOX2, PMA-stimulated, NOX inhibitor project, primary screen (AID 1159). Also: test concentration not given here. The conditions noted are these: 45 min, higher = more signal, called active from +8 up or from −8 down.
The target of assay [19] is NADPH oxidase 4 (Homo sapiens) (UniProt Q9NPH5). Description: compounds shifting NOX4 Amplex Red fluorescence – cell-based, HEK293-NOX4, tetracycline-induced, NOX inhibitor project, primary screen (AID 1160). The conditions noted are these: HEK293-NOX4, Amplex Red H2O2 fluorescence, 45 min; higher = more signal, called active from +8 up or from −8 down.
The target in assay [20] is NADPH oxidase 5 (Homo sapiens) (UniProt Q96PH1). Description: compounds shifting NOX5 Amplex Red fluorescence – cell-based, HEK293-NOX5, NOX inhibitor project, primary screen (AID 1161). The conditions noted are these: HEK293-NOX5, ionomycin, 45 min, higher = more signal.
NADPH oxidase 5 (Homo sapiens), sequence (Q96PH1 whole entry, looked up): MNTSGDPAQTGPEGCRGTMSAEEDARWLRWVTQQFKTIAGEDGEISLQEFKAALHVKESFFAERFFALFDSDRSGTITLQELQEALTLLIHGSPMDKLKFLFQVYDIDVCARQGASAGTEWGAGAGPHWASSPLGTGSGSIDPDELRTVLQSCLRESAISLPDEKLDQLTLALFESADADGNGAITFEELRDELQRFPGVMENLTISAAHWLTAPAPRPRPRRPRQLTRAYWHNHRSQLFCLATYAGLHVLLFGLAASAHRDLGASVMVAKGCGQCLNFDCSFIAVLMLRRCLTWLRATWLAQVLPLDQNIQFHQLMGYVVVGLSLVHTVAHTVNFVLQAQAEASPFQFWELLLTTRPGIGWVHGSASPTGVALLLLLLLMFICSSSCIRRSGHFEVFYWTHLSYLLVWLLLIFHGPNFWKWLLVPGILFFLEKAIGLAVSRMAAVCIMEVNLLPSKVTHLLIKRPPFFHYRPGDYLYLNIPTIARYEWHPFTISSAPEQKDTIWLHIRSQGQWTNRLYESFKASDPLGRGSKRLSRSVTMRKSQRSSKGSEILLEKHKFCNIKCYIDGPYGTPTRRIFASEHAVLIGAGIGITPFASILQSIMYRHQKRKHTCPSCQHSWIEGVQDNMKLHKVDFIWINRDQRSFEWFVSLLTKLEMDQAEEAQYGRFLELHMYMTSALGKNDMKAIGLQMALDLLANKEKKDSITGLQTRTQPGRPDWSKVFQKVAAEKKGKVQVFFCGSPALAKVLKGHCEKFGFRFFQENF

Torsin-1A (Homo sapiens), sequence (O14656 whole entry, looked up): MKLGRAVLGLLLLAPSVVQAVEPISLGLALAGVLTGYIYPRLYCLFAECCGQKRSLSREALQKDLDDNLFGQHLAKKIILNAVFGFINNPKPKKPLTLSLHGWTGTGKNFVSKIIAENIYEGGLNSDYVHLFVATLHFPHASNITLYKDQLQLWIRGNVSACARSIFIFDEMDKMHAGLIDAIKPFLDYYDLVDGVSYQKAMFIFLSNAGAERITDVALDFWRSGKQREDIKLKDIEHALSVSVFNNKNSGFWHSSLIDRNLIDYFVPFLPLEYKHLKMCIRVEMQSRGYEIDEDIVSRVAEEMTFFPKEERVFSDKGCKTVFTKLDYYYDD
NADPH oxidase 2 (Homo sapiens), sequence (P04839 whole entry, looked up): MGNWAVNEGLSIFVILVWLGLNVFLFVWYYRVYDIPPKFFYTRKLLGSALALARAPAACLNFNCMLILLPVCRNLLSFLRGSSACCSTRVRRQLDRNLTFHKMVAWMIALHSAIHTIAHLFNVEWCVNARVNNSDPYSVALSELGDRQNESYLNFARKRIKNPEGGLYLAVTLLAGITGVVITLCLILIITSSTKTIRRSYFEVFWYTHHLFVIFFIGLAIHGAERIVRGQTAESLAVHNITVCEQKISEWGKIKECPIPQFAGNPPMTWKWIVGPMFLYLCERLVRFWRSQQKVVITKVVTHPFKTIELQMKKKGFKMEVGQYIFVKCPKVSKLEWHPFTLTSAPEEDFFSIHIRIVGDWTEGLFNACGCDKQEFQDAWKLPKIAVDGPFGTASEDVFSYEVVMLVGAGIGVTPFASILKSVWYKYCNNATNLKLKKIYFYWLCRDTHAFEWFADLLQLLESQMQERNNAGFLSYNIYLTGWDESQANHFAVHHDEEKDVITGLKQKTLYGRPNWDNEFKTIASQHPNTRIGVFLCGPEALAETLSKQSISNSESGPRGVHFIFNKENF
NADPH oxidase 4 (Homo sapiens), sequence (Q9NPH5 whole entry, looked up): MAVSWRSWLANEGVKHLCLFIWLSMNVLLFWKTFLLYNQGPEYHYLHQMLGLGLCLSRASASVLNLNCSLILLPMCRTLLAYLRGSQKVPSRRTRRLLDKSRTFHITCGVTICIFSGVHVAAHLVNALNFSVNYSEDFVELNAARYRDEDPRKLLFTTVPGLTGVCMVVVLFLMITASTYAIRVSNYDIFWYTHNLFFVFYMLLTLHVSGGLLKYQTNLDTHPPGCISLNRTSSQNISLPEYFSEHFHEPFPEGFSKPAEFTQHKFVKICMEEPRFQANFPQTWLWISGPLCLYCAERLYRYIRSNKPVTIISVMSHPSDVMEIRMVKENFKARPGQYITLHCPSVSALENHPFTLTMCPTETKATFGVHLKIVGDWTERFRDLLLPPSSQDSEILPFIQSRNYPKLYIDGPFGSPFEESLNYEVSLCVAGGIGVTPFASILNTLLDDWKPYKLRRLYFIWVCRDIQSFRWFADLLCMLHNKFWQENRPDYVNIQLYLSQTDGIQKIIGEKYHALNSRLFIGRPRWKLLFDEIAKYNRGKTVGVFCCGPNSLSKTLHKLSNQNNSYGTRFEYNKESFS
Streptavidin (Streptomyces avidinii), sequence (P22629 whole entry, looked up): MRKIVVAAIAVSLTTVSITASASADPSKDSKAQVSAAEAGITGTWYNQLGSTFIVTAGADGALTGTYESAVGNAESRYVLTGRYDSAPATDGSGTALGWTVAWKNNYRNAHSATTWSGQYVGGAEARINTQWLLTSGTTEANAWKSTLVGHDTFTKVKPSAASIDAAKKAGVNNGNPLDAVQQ

Turning to `COC(=O)[C@@]1(Cc2ccccc2)[C@H]2c3cc(C(=O)N4CCCC4)n(Cc4ccc(OC(F)(F)F)cc4)c3C[C@H]2CN1C(=O)c1ccccc1`, the composite z-score in assay [1] is 1.01; in assay [6], 1.64; in assay [7], 1.08; with Torsin-1A (Homo sapiens) [8] it was -0.429; with Torsin-1A (Homo sapiens) [9], 0.969; in assay [10] it was -1.44. Besides, in [12], the composite z-score was determined as 0.592. Besides, the z-score was -2.44 (inactive) in [2]; 0.0853 (inactive) in [3]; 2.49 (inactive) in [4]; 2.25 (inactive) in [5]; -2.11 (inactive) in assay [11]; 3.6 (inactive) in [13]. Further, the z-score was 1.2 (inactive) in [14]; 1.01 (inactive) in assay [15]; 1.35 (inactive) in [16]; -0.366 in assay [17]; 0.828 (inactive) in [18]; 1.34 (inactive) in assay [19]. Moreover, the z-score in assay [20] is 0.914.

Consider `COC(=O)c1ccc(OC)c(/C=C\CC(CCc2ccccc2)OC(=O)c2ccncc2)c1` (stereo not given), for which the composite z-score in assay [1] was -0.272; in assay [6], 0.925; in assay [7], -0.404; in the assay with Torsin-1A (Homo sapiens) [8], 0.175; with Torsin-1A (Homo sapiens) [9] it was 0.092; in [10], 1.25. This compound also yielded a composite z-score in assay [12] of -0.251. Further, the z-score in assay [2] is -1.66 (inactive); in assay [3] it was 1.02 (inactive); in [4] it was 1.75 (inactive); in [5], 0.455 (inactive); in assay [11], -0.295 (inactive); in assay [13], 17.9 (active). Besides, the z-score is 3.19 (inactive) in [14]; 0.533 (inactive) in [15]; 0.672 (inactive) in assay [16]; -0.224 in assay [17]; -0.392 (inactive) in [18]; 0.67 (inactive) in assay [19]. For the same compound, the z-score in assay [20] is -0.11.

For `Cc1ccc(S[C@]2(C(=O)NCC(C)C)CC(=O)N(C3CCCCC3)[C@@H]2c2ccc(CO)cc2I)cc1`, the composite z-score is 0.249 in assay [1]; 0.411 in [6]; -0.0259 in assay [7]; 0.314 in the assay with Torsin-1A (Homo sapiens) [8]; 0.289 with Torsin-1A (Homo sapiens) [9]; 0.104 in assay [10]. For the same compound, the composite z-score in [12] worked out at 0.568. For the same compound, the z-score in [2] was -4.87 (inactive); in [3], -0.88 (inactive); in assay [4], -0.619 (inactive); in assay [5], 0.413 (inactive); in assay [11] it was 0.256 (inactive); in assay [13], 4.6 (inactive). For the same compound, the z-score is 0.61 (inactive) in assay [14]; 0.796 (inactive) in [15]; 0.597 (inactive) in assay [16]; 0.212 in [17]; 1.54 (inactive) in [18]; -1.02 (inactive) in assay [19]. Also, the z-score in [20] was -2.07.

Regarding `CN1C(=O)C2C=CC(C(O)C3CCCCC3)N(N(c3ccccc3)c3ccccc3)C2C1=O` (stereo not given), the composite z-score is 0.0957 in [1]; -0.0316 in assay [6]; 0.596 in assay [7]; -0.08 with Torsin-1A (Homo sapiens) [8]; 0.0415 with Torsin-1A (Homo sapiens) [9]; -0.298 in [10]. In addition, the composite z-score in assay [12] stood at 0.344. Further, the z-score in assay [2] is 0.673 (inactive); in assay [3], 0.0683 (inactive); in [4], -0.333 (inactive); in assay [5] it was 0.355 (inactive); in assay [11], -1.11 (inactive); in assay [13] it was 0.801 (inactive). In addition, the z-score is 1.09 (inactive) in assay [14]; 0.332 (inactive) in assay [15]; 0.926 (inactive) in assay [16]; -1.47 in assay [17]; -0.557 (inactive) in assay [18]; -0.635 (inactive) in assay [19]. For the same compound, in assay [20], the z-score was -0.0135.

Take `COCCOC(=O)N1C(=O)[C@@]2(c3cc(C#CCCO)ccc31)[C@H](c1ccc(OCCO)cc1)N1[C@H](c3ccccc3)[C@H](c3ccccc3)OC(=O)[C@H]1[C@@H]2C(=O)N1CCc2cc(OC)c(OC)cc2C1`: the composite z-score in assay [1] is 0.359; in assay [6], 0.402; in assay [7], 0.153; in the assay with Torsin-1A (Homo sapiens) [8], 0.637; with Torsin-1A (Homo sapiens) [9], 0.748; in assay [10] it was 1.37. The composite z-score in [12] is 0.777. Also, the z-score was -0.415 (inactive) in assay [2]; -0.66 (inactive) in [3]; -0.231 (inactive) in assay [4]; -0.196 (inactive) in [5]; 0.526 (inactive) in assay [11]; 3.2 (inactive) in assay [13]. For the same compound, the z-score in assay [14] is 1.67 (inactive); in [15] it was 0.226 (inactive); in [16], 1.1 (inactive); in [17], -0.354; in assay [18], 0.898 (inactive); in assay [19], 1.01 (inactive). The z-score in assay [20] was determined as 1.23.

Regarding `C[C@H]1ON(c2ccccc2)[C@@H](c2ccccc2)[C@@H]1C(=O)N1C(=O)OC[C@@H]1c1ccccc1`, the composite z-score is -0.0367 in assay [1]; 0.116 in assay [6]; -0.0403 in assay [7]; 0.151 with Torsin-1A (Homo sapiens) [8]; 0.201 in the assay with Torsin-1A (Homo sapiens) [9]; 0.657 in [10]. Further, the composite z-score in [12] is -0.0141. In addition, the z-score in [2] is -0.133 (inactive); in assay [3], 0.0377 (inactive); in assay [4], -0.323 (inactive); in assay [5], -0.251 (inactive); in assay [11], 0.319 (inactive); in assay [13] it was 1.66 (inactive). Moreover, the z-score in assay [14] was 0.895 (inactive); in assay [15], -0.372 (inactive); in [16], 0.28 (inactive); in assay [17], 0.238; in assay [18] it was 0.198 (inactive); in [19], -0.28 (inactive). Further, the z-score in assay [20] is -0.654.

Take `C=CC[C@]1(C(=O)N(C)C)N=C(c2ccc(OCCCO)cc2)O[C@H]1c1ccccc1`: the composite z-score in [1] worked out at 0.902; in [6] it was 0.197; in assay [7], 0.0471; in the assay with Torsin-1A (Homo sapiens) [8], 0.62; with Torsin-1A (Homo sapiens) [9], 1.27; in [10] it was 0.757. Besides, in [12], the composite z-score was 0.325. The z-score in assay [2] was -4.69 (inactive); in assay [3], -0.87 (inactive); in assay [4], -0.38 (inactive); in [5], -1.19 (inactive); in assay [11], 1.17 (inactive); in assay [13], 28.3 (active). Also, the z-score was 17.7 (active) in [14]; 3.55 (inactive) in [15]; 1.46 (inactive) in assay [16]; 1.41 in assay [17]; -2.39 (inactive) in [18]; -0.252 (inactive) in [19]. In assay [20], the z-score is -4.75.

In the case of `Cc1cc(C)c(C(O)C2C=CC3C(=O)N(c4ccccc4)C(=O)C3N2Nc2ccc([N+](=O)[O-])cc2)c(C)c1` (stereo not given), the composite z-score was found to be 0.243 in assay [1]; 1.72 in [6]; 0.548 in [7]; 0.567 with Torsin-1A (Homo sapiens) [8]; 1.2 in the assay with Torsin-1A (Homo sapiens) [9]; 0.697 in [10]. The same compound came in with a composite z-score in assay [12] of 0.703. Further, the z-score in assay [2] is -1.1 (inactive); in assay [3], -2.08 (inactive); in [4], -0.0696 (inactive); in [5], 0.691 (inactive); in assay [11], -0.613 (inactive); in assay [13], 6.15 (inactive). In addition, the z-score was 1.76 (inactive) in assay [14]; 0.252 (inactive) in [15]; 1.13 (inactive) in assay [16]; -0.62 in assay [17]; -0.305 (inactive) in [18]; -0.661 (inactive) in assay [19]. Further, in assay [20], the z-score was -1.63.
